According to PubChem BioAssay AID1159580 (chemical genetic matrix, 2015):
Values joined by “and” are separate entries in the source; they are usually repeats but may differ in a detail not shown here. Equal values may be shown once. The campaign covered roughly 5,500 compounds. About 2,000 (36%) were called active. About 18% were inconclusive and are not listed. Cut-off read from the data, not from the text of the source: active = normalized growth mostly below about 0.91 (no sharp cut-off); inconclusive = no clear call, values can overlap the other calls; inactive = mostly above about 0.92. The list shows a part of the results.

Experiment: chemical genetic growth profiling, strain panel (AID 1159580);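 note: tested at 20 µM; growth read once vehicle control cultures reached saturation at 30 °C; 1 = growth at the plate median or of vehicle wells; lower values mean less growth of the strain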
Settings: growth OD

Measured: normalized growth

O=c1[nH]oc2c1CCNC2
inactive: S. cerevisiae deletion strains, locus YKL009W, strain mrt4, hits give low values 0.992 | S. cerevisiae deletion strains, locus YKL068W, hits give low values 0.982 | S. cerevisiae deletion strains, locus YKL085W, strain MDH1 (second series), hits give low values 1.03 | S. cerevisiae deletion strains, locus YKL085W, strain MDH1, hits give low values 1.03 | S. cerevisiae deletion strains, locus YKL160W, strain elf1, hits give low values 0.99 | S. cerevisiae deletion strains, locus YKL190W, strain CNB1, hits give low values 1.01 | S. cerevisiae deletion strains, locus YKR001C, strain vps1, hits give low values 0.977 | S. cerevisiae deletion strains, locus YKR026C, strain gcn3, hits give low values 1 | S. cerevisiae deletion strains, locus YKR091W, strain srl3, hits give low values 1 | S. cerevisiae deletion strains, locus YLL001W, strain dnm1, hits give low values 0.973 | S. cerevisiae deletion strains, locus YLL026W, hits give low values 0.989 | S. cerevisiae deletion strains, locus YLL041C, strain sdh2, hits give low values 1.01 | S. cerevisiae deletion strains, locus YLR027C, strain aat2, hits give low values 0.99 | S. cerevisiae deletion strains, locus YLR039C, strain RIC1, hits give low values 1.01 | S. cerevisiae deletion strains, locus YLR058C, strain SHM2, hits give low values 0.999 | S. cerevisiae deletion strains, locus YLR102C, strain apc9, hits give low values 0.982 | S. cerevisiae deletion strains, locus YLR113W, strain HOG1, hits give low values 0.974 | S. cerevisiae deletion strains, locus YLR221C, strain rsa3, hits give low values 0.999 | S. cerevisiae deletion strains, locus YLR258W, strain gsy2, hits give low values 1 | S. cerevisiae deletion strains, locus YLR262C, strain YPT6 (second series), hits give low values 1 | S. cerevisiae deletion strains, locus YLR262C, strain YPT6, hits give low values 0.993 | S. cerevisiae deletion strains, locus YLR268W, strain sec22, hits give low values 1.01 | S. cerevisiae deletion strains, locus YLR320W, strain mms22, hits give low values 1.01 | S. cerevisiae deletion strains, locus YLR330W, strain CHS5, hits give low values 0.986 | S. cerevisiae deletion strains, locus YLR342W, strain FKS1 (second series), hits give low values 0.989 | S. cerevisiae deletion strains, locus YLR342W, strain FKS1, hits give low values 0.975 | S. cerevisiae deletion strains, locus YLR357W, strain rsc2, hits give low values 0.957 | S. cerevisiae deletion strains, locus YLR370C, strain arc18, hits give low values 1 | S. cerevisiae deletion strains, locus YLR371W, strain rom2, hits give low values 0.975 | S. cerevisiae deletion strains, locus YLR384C, strain iki3, hits give low values 0.999 | S. cerevisiae deletion strains, locus YLR418C, strain cdc73, hits give low values 1.05 | S. cerevisiae deletion strains, locus YML016C, strain PPZ1, hits give low values 1.01 | S. cerevisiae deletion strains, locus YML032C, strain rad52, hits give low values 0.954 | S. cerevisiae deletion strains, locus YML120C, strain ndi1, hits give low values 0.993 | S. cerevisiae deletion strains, locus YML124C, strain tub3, hits give low values 0.987 | S. cerevisiae deletion strains, locus YMR058W, strain fet3, hits give low values 1.01 | S. cerevisiae deletion strains, locus YMR078C, strain ctf18, hits give low values 0.97 | S. cerevisiae deletion strains, locus YMR125W, strain sto1, hits give low values 0.989 | S. cerevisiae deletion strains, locus YMR129W, hits give low values 0.996 | S. cerevisiae deletion strains, locus YMR205C, strain PFK2, hits give low values 0.992 | S. cerevisiae deletion strains, locus YMR223W, strain ubp8, hits give low values 0.967 | S. cerevisiae deletion strains, locus YMR231W, strain pep5, hits give low values 0.995 | S. cerevisiae deletion strains, locus YMR263W, strain SAP30, hits give low values 1.02 | S. cerevisiae deletion strains, locus YMR307W, strain GAS1, hits give low values 1.06 and 0.998 | S. cerevisiae deletion strains, locus YNL067W, strain RPL9B, hits give low values 1.03 | S. cerevisiae deletion strains, locus YNL071W, strain lat1, hits give low values 1.01 | S. cerevisiae deletion strains, locus YNL128W, strain TEP1, hits give low values 1.03 | S. cerevisiae deletion strains, locus YNL153C, strain GIM3, hits give low values 1.03 | S. cerevisiae deletion strains, locus YNL175C, strain NOP13, hits give low values 1.02 | S. cerevisiae deletion strains, locus YNL183C, strain NPR1, hits give low values 0.924 | S. cerevisiae deletion strains, locus YNL197C, strain WHI3, hits give low values 1.05 | S. cerevisiae deletion strains, locus YNL209W, strain ssb2, hits give low values 0.999 | S. cerevisiae deletion strains, locus YNL224C, strain SQS1, hits give low values 1.02 | S. cerevisiae deletion strains, locus YNL233W, strain BNI4, hits give low values 1.04 | S. cerevisiae deletion strains, locus YNL248C, strain rpa49, hits give low values 1.01 | S. cerevisiae deletion strains, locus YNL250W, strain rad50, hits give low values 0.966 | S. cerevisiae deletion strains, locus YNL271C, strain bni1, hits give low values 0.989 | S. cerevisiae deletion strains, locus YNL298W, strain CLA4, hits give low values 0.962 | S. cerevisiae deletion strains, locus YNL307C, strain MCK1, hits give low values 0.988 | S. cerevisiae deletion strains, locus YNL322C, strain KRE1 (second series), hits give low values 0.995 | S. cerevisiae deletion strains, locus YNL322C, strain KRE1, hits give low values 0.999 | S. cerevisiae deletion strains, locus YNR049C, strain mso1, hits give low values 1 | S. cerevisiae deletion strains, locus YNR052C, strain pop2, hits give low values 0.955 | S. cerevisiae deletion strains, locus YOL006C, strain TOP1, hits give low values 1.09 | S. cerevisiae deletion strains, locus YOL012C, strain htz1 1.13 | S. cerevisiae deletion strains, locus YOL147C, strain pex11, hits give low values 0.979 | S. cerevisiae deletion strains, locus YOR001W, strain rrp6, hits give low values 0.991 | S. cerevisiae deletion strains, locus YOR061W, strain CKA2, hits give low values 1 | S. cerevisiae deletion strains, locus YOR069W, strain VPS5, hits give low values 0.993 | S. cerevisiae deletion strains, locus YOR070C, strain gyp1, hits give low values 0.999 | S. cerevisiae deletion strains, locus YOR080W, strain dia2, hits give low values 0.998 | S. cerevisiae deletion strains, locus YOR083W, strain WHI5 (second series), hits give low values 1 | S. cerevisiae deletion strains, locus YOR083W, strain WHI5, hits give low values 0.976 | S. cerevisiae deletion strains, locus YOR106W, strain vam3, hits give low values 1 | S. cerevisiae deletion strains, locus YOR136W, strain idh2, hits give low values 0.975 | S. cerevisiae deletion strains, locus YOR144C, strain elg1, hits give low values 0.989 | S. cerevisiae deletion strains, locus YOR184W, strain ser1, hits give low values 0.955 | S. cerevisiae deletion strains, locus YOR231W, strain MKK1, hits give low values 1.01 | S. cerevisiae deletion strains, locus YOR265W, strain rbl2, hits give low values 0.994 | S. cerevisiae deletion strains, locus YOR270C, strain vph1, hits give low values 1.04 | S. cerevisiae deletion strains, locus YOR290C, strain snf2, hits give low values 0.995 | S. cerevisiae deletion strains, locus YOR316C, strain cot1, hits give low values 0.995 | S. cerevisiae deletion strains, locus YPL051W, strain arl3, hits give low values 0.996 | S. cerevisiae deletion strains, locus YPL055C, strain LGE1, hits give low values 1.07 and 1.01 | S. cerevisiae deletion strains, locus YPL078C, strain atp4, hits give low values 0.992 | S. cerevisiae deletion strains, locus YPL106C, strain sse1, hits give low values 0.985 | S. cerevisiae deletion strains, locus YPL240C, strain hsp82, hits give low values 1.01 | S. cerevisiae deletion strains, locus YPL241C, strain CIN2, hits give low values 0.996 | S. cerevisiae deletion strains, locus YPL256C, strain CLN2, hits give low values 1.01 | S. cerevisiae deletion strains, locus YPR119W, strain clb2, hits give low values 0.985 | S. cerevisiae deletion strains, locus YPR141C, strain kar3, hits give low values 0.972 | S. cerevisiae deletion strains, locus YPR163C, strain tif3, hits give low values 0.968 | S. cerevisiae deletion strains, locus YPR167C, strain met16, hits give low values 0.993 | S. cerevisiae deletion strains, strain wtn01, hits give low values 1.01 | S. cerevisiae strains, strain wild type, hits give low values 0.998
